Assay outcomes deposited in PubChem by National Center for Advancing Translational Sciences (NCATS).
Only some compounds are listed: those with a hit (about 20% of all), similar ones and a draw of the others.
CHX counter: counter-screen hit for Shiga toxin inhibitors, cycloheximide; cell reporter, cycloheximide protein synthesis inhibition counterscreen; max response, %; 12% of 300,000 active; AID 2314; in the data active = max response mostly above about 13%, no sharp cut-off; inactive = mostly below about 14%; also: read at 38.3 µM for the half of the compounds with a filed dose; 0% is about no effect
HCMV inh: inhibitors of human cytomegalovirus | HFF cells, HCMV-luciferase reporter, 72 h; stronger effect = lower value | 4.5% of 410,000 active | activity change, negative = inhibition, % at 57.5 µM | AID 1259415; in the data active = activity change below about -60%; inconclusive = no clear call, values can overlap the other calls; inactive = above about -39%; also: % is scaled to controls: 0 for no effect and ±100 for the full control effect
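After 16 h attachment at 37C, HFF cells received test compound and HCMV-luciferase (1 PFU/cell); reporter luminescence read 72 h later, data normalized against buffer-only and known inhibitor Salinomycin.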
Pf growth 48h: inhibits P. falciparum growth in the first generation, 48 h. P. falciparum luciferase growth in erythrocytes, 48 h. Potency, µM (highest dose often 28.7 µM), inactives show at the highest dose activity change, negative = inhibition, most hits filed as inhibitors. 5.9% of 310,000 active; also: potency is read from the fitted curve at half-maximal effect; % is scaled to controls: 0 for no effect and ±100 for the full control effect
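Parasite viability was followed by luminescence of a genomically integrated firefly luciferase. Cultures held 0.1% parasitemia at 2% hematocrit (final), incubated under 5% CO2 at 37 C.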
Shiga inhibitor: blocks Shiga toxin action in Vero cells. Vero cells, Shiga toxin protein synthesis inhibition reporter. inhibition, % at 38.7 µM. 9.2% of 290,000 active; in the data active = inhibition mostly above about 28%, no sharp cut-off; inactive = mostly below about 43%; also: 0% is about no effect
Pf growth 96h: P. falciparum growth inhibition at 96 hours; P. falciparum luciferase reporter growth, 96 h; 6.9% of 320,000 active; Potency, µM (series often up to 28.7 µM), without a hit: at the top dose activity change, negative = inhibition, most hits filed as inhibitors; AID 504834; also: potency is read from the fitted curve at half-maximal effect; % is scaled to controls: 0 for no effect and ±100 for the full control effect
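P. falciparum expressing integrated firefly luciferase grown in erythrocytes (2% hematocrit, 0.05% parasitemia final) with compounds for 96 hours at 37 C, 5% CO2. Growth inhibition read as loss of luminescence after adding luciferase detection reagent.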
An asterisk follows results filed as active; ? = inconclusive; · = no result given; [ ] = remark or other dose. Unless noted, calls follow the shape of the dose curve; as a rule, active = well fitted inhibition curve with a large enough effect; inconclusive = small, poorly fitted or top-dose-only effect, or another doubt; inactive = no such curve, though single readings can be large or run the other way.

SMILES	CHX counter	HCMV inh	Pf growth 48h	Shiga inhibitor	Pf growth 96h
COc1ccc(-c2cccc(NS(=O)(=O)c3cc(C)c(Cl)cc3C)c2)nn1	·	-16.5	·	·	·
O=C(c1cnn(-c2nc3ccccc3s2)c1)c1ccccc1O	30.5*	-4.1	89.0%	47.3*	?
CCS(=O)(=O)c1ccc(O)c(NC(=O)NC2CCCCC2)c1	12.3*	-32.3	-1.0%	13.4	100.0%
CCOc1ccc(Br)cc1C(=O)N/N=C/c1ccccn1	-3.4	·	9.28µM*	-10.2	?
COc1ccccc1N(Cc1ccccc1)S(=O)(=O)c1cccc(C(=O)Nc2cccc(C)n2)c1	10.4	-27.6	9.28µM*	1.7	?
O=C(NCCc1ccc2c(c1)OCCO2)c1ccccc1F	69.7*	102.8	112.1%	91.4*	103.9%
Cc1noc(C)c1C(=O)Nc1sc(C)c(-c2ccccc2)c1C#N	5.7	-104.2*	-18.9%	13.3	·
Cc1c(N=Nc2ccc(O)cc2)c(=O)n(-c2ccccc2)n1C	-1.4	-23.2	15.1%	-8.2	?
CCCCCCCn1c(=O)c(C(=O)OC)c(N)c2ccccc21	0.1	-89.3*	?	21.1	?
COc1ccc(-c2oc3ccccc3c2C#CC(C)(C)O)cc1	·	1.1	?	·	1.85µM*
O=C1COc2ccccc2N1Cc1c(F)cccc1Cl	-6.1	-63.2*	-14.8%[0.00184 µM]	27.0	9.8%
COc1ccc(N2C(=O)c3ccccc3NC23CCC(C)CC3)cc1 (stereo not drawn)	32.1*	63.8	108.3%	54.2	·
Cc1noc(C)c1S(=O)(=O)N1CCC(C(=O)NCCC2=CCCCC2)CC1	-2.3	-102.2*	-13.6%	-10.1	21.6%
COC(=O)c1ccc(C23CC4(C2)[C@H](CN(Cc2ccc(C(F)(F)F)cc2)[C@@H]4c2ccccc2)C3c2ccc(C(F)(F)F)cc2)cc1 (stereo partly drawn)	-3.6	·	?	1.7	10.4µM*
COc1ccc(NC(=O)COc2ccccc2C(=O)NCC(c2ccccc2)N(C)C)cc1Cl (stereo not drawn)	-4.2	5.5	?	5.3	13.1µM*
C/C(=N/NC(=O)c1ccncc1)c1ccccc1	8.6	16.1	35.1%	·	-10.1%
Cc1cccc(C(=O)OCC(=O)c2ccc3c(c2)OCO3)c1O	70.8*	7.7	297.5%	77.9*	330.0%
CC(C)c1csc(CN2CCN(Cc3ccccc3)C(CCO)C2)n1 (stereo not drawn)	-1.4	-0.6	2.8%	2.6	?
CCOCc1nnc(NC(=O)c2cccc(OC)c2)s1	25.3*	90.2	33.6%	57.1*	87.7%
CC(C)(C)c1ccc(OCC(=O)Nc2c(C(=O)c3ccc(F)cc3)oc3ccccc23)cc1	·	12.9	·	·	·
CSc1nn(Cc2cccc(Cl)c2)c(N(C(C)=O)C(C)=O)c1S(=O)(=O)c1ccccc1	·	-19.3	·	·	·
O=c1c2ccccc2nnn1Cc1nnc(-c2ccccc2Br)o1	44.3*	2.5	31.8%	127.8*	98.1%
COc1ccc(S(=O)(=O)N(CC(=O)NCC2CCCO2)Cc2ccccc2)cc1C (stereo not drawn)	-2.0	-90.2*	-28.7%	-11.0	-21.3%
O=C(COc1ccc2ccccc2c1)N1CCN(C(=O)c2ccc([N+](=O)[O-])cc2)CC1	-1.6	3.7	1.6%	-8.2	177.8%
COc1ccc(-c2[nH]ncc2/C=N\NC(=O)c2ccc(Br)o2)cc1OC	18.7*	-0.1	18.6%	33.5*	4.3%
SMILES	CHX counter	HCMV inh	Pf growth 48h	Shiga inhibitor	Pf growth 96h
Cc1cc(C)cc(Cn2ncc(Cl)c(Cl)c2=O)c1	35.7*	-84.1*	12.2%	35.3	-26.7%
COc1ccc(C(=O)Cc2ccccc2C(=O)O)cc1	·	-18.7	·	·	·
COc1cc(OC)cc(-c2nnc(NC(=O)Cc3ccc(F)cc3)o2)c1	-3.3	-12.4	-26.7%	17.5	?
Cc1ccc2c(c1)N(CC(=O)OCC(=O)NCc1ccccc1)C(=O)CO2	0.8	0.2	8.0%	-5.5	21.7%
CCOc1ccc2[nH]c3ncccc3c(=O)c2c1	17.3	?	?	39.7*	-23.6%
COc1ccc(-c2ccccc2)cc1NCc1ccc(OC)c(OC)c1	7.9	-16.9	23.6%	-5.6	61.6%
O=c1cc(-c2ccccc2)[nH]c2ccccc12	-3.3	-76.3*	1.47µM*	6.7	2.4%
COc1ccc(N2CCN(c3oc(COc4ccccc4)nc3C#N)CC2)cc1	11.3	-17.5	13.1µM*	34.1	55.2%
COC(=O)c1cc2oc3ccccc3c2n1Cc1ccc(C)cc1	·	-30.1	·	·	·
COc1ccc2cc(C(=O)C3CCCN(C(=O)c4cccnc4)C3)ccc2c1 (stereo not drawn)	-1.4	0.0	13.7%	32.3	11.7µM*
CCCCCCOC(=O)C(C#N)c1nc2ccccc2nc1N1CCN(CC)CC1 (stereo not drawn)	-3.6	-24.3	?	2.4	?
COc1ccc(OC)c(C(=O)c2ccc(C(=O)Nc3cccc4ccccc34)cc2)c1	-1.9	?	?	-4.9	10.0%
CCC(C)Nc1nc(-c2cccc(OC)c2O)nc2ccccc12 (stereo not drawn)	1.5	55.1	-15.1%	-3.9	?
CC(=O)c1cccc(NC(=O)C(C)Sc2nnc3ccccn23)c1 (stereo not drawn)	·	20.1	·	·	·
CC(=O)c1c(N2CCN(C)CC2)[nH]c(-c2ccccc2)nc1=S	-2.9	12.5	1.65µM*	-15.2	115.6%
Cc1ccc(NC(=O)c2ccc3snnc3c2)cc1	18.1*	18.6	-1.8%	29.1	12.4%
Cc1ccc2cccc(NC(=O)c3ccc(-c4cccc(Cl)c4)o3)c2n1	·	1.6	·	·	·
CC(=O)c1ccc(N(C(=O)c2csnn2)C(C(=O)NC(C)(C)C)c2cccs2)cc1 (stereo not drawn)	1.2	6.1	-23.1%	-10.7	-3.5%
CCOC(=O)c1ccc(NC(=O)c2cc3sccc3n2Cc2ccc(Cl)cc2)cc1	·	-1.1	·	·	·
C#CCOCCOCCOCCNc1nc(N2CCN(C(=O)[C@H]([C@@H](C)CC)n3cc(CCC(=O)O)nn3)CC2)nc(N2CCN(C(=O)[C@H](CCCCN)n3cc(CCCC)nn3)CC2)n1	·	12.8	·	·	·
Cc1c(Cl)cccc1NC(=O)CSc1nc(=O)n(CCN2CCOCC2)c2c1CCC2	·	-20.2	·	·	·
COc1ccccc1CNc1nc(-c2ccco2)nn1S(=O)(=O)c1ccc2ccccc2c1	·	2.2	·	·	·
S=C(NCc1ccco1)Nc1ccc(Br)cn1	11.0*	?	23.5%	19.5	?
CCOC(=O)C1=C(C)NC(C)=C(C(=O)OCC)C1/C=C/c1ccccc1OC	5.3	30.6	9.28µM*	-5.7	?
COC(=O)c1ccccc1NC(=O)C(C)NS(=O)(=O)c1ccc(OC)cc1 (stereo not drawn)	3.3	-7.2	1.31µM*	-8.4	·
CC(=O)c1cccc(NC(=O)N2CCCC2C(=O)Nc2cccc(C)c2C)c1 (stereo not drawn)	-8.7	13.5	3.4%	-18.7	2.94µM*
Cc1ccc(NC(=O)c2ccc(C(C)(C)C)cc2)cc1[N+](=O)[O-]	43.4*	?	89.3%	11.8*	-25.3%
Cc1ccccc1-c1cc(C(=O)NCc2ccco2)nn1CC1CC(c2cccc([N+](=O)[O-])c2)=NO1 (stereo not drawn)	·	0.1	·	·	·
